Experimental data as given in PubChem BioAssay AID493170 (National Center for Advancing Translational Sciences (NCATS), 2011).
Inconclusive results are not listed. The source made the active and inactive calls. Calls follow the shape of the dose curve; as a rule, active = well fitted inhibition curve with a large enough effect; inconclusive = small, poorly fitted or top-dose-only effect, or effect the other way; inactive = flat fitted curve, though single readings scatter.

What follows are compounds tested against Ubiquitin carboxyl-terminal hydrolase 2 (Homo sapiens) (UniProt O75604) (assay: Ub-rhodamine 110 based assay for inhibitors Ubiquitin-specific Protease USP2a). Conditions: USP2a Ub-rhodamine110 cleavage, fluorescence; series mostly up to 38.3 µM.
Chain of Ubiquitin carboxyl-terminal hydrolase 2 (Homo sapiens) (O75604 whole entry, looked up): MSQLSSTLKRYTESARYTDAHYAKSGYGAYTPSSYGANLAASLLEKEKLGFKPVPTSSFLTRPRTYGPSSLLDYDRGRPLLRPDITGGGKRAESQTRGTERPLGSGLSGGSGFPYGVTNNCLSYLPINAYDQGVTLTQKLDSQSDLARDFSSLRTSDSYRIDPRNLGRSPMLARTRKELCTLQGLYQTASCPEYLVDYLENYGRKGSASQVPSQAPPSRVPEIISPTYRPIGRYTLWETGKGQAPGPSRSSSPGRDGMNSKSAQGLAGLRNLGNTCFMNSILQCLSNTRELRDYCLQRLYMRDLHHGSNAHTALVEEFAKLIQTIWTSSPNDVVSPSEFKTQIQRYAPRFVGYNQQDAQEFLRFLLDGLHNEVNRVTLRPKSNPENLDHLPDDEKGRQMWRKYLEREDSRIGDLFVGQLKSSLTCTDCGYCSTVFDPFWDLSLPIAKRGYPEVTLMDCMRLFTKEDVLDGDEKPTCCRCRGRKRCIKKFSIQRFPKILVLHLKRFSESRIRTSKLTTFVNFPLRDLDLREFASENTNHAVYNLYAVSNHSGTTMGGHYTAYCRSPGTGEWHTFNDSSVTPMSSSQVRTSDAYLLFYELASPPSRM
Procedure, shortened: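 5 nM USP2a preincubated with compounds for 30 min at RT in 20 mM Tris-HCl pH 8.0, 2 mM CaCl2, 2 mM beta-mercaptoethanol, 0.05% CHAPS. Cleavage of 150 nM Ub-rhodamine 110 read kinetically (Ex 485/Em 531) for 7 min.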
Also: nearly all actives have a fitted effect of over 50% in size.
Potency is read from the fitted curve at half-maximal effect.

Potency, inactive:
O=C(Nc1ncccc1Cl)c1cccc(F)c1, O=C(NCCCN1CCCC1=O)c1cccc(N2CCCC2=O)c1, Cc1n[nH]c(C)c1S(=O)(=O)N1CCCC(C(=O)NC2CCCc3ccccc32)C1 (centres undefined), O=C(NC(=S)N1CCCc2ccccc21)c1ccc([N+](=O)[O-])cc1, Cc1ccc(C(=O)N/C(=C/c2cccs2)C(=O)NCc2ccco2)cc1, CCOC(=O)Nc1ccc(S(=O)(=O)Nc2cc(C)nc(C)n2)cc1, Cc1[nH]c2ccccc2c1C(c1ccccn1)c1c(C)[nH]c2ccccc12, Cc1nc2n(n1)CC(O)CS2 (centres undefined), CC(C)(C)C1CCC2(CC1)Nc1cccc3cccc(c13)N2, COc1ccc(C2CC(=O)N3CN(c4ccccc4F)CSC3=C2C#N)cc1OC (centres undefined), O=C(COC(=O)c1cccc(S(=O)(=O)N2CCc3ccccc32)c1)NC1CCS(=O)(=O)C1 (centres undefined), CC1CCCCN1CCNC(=O)CC1Oc2ccccc2NC1=O (centres undefined), CC12CN3CC(C)(CN(C1)C3c1ccc(Cl)cc1Cl)C2O (centres undefined), Nn1c(Nc2ccccc2)nc2ccccc2c1=O, c1coc(CNC2CCCCCCC2)c1, Cn1ccc(=Nc2ccc(NC(=O)c3ccc(N=c4ccn(C)c5ccc([N+](=O)[O-])cc45)cc3)cc2)cc1, CC(=O)O[C@H]1[C@H](O)[C@H](Oc2c(O)c(C)c3c4c2[C@@H](C)CC[C@@H]4[C@@H](C)C[C@H]3C=C(C)C)O[C@@H](C)[C@H]1O, CC(C)(C)[C@H]1COC(=O)[C@@H](Cc2ccc(F)cc2)C/C=C\C[C@@H](CC(=O)N[C@@H](CO)Cc2ccccc2)C(=O)N1, CC1CCCC(N2CCN(C(=O)c3cccc(F)c3)CC2)C1 (centres undefined), C#CCOCCOCCOCCNc1nc(N2CCN(C(=O)CCCCCCCCCCNC(=O)[C@H](CCCCN)n3cc(CCO)nn3)CC2)nc(N2CCN(C(=O)CCCCCCCCCCNC(=O)[C@H](CCCCN)n3cc(C[C@@H](C)CC)nn3)CC2)n1, COCCNCC(=O)N1CCCCCC1, CCn1nnnc1SCC(=O)Nc1cccc(C)n1, O=C(O)CCn1c(C2CCCCC2)nc2ccccc21, COc1ccc(CCN2CC(C#N)=C3c4cc(OC)c(OC)cc4CCN3C2)cc1OC, CCN(CC)S(=O)(=O)c1ccc(Cl)c(NC(=O)COC(=O)c2c(C)noc2C)c1, Cc1ccc(C(=O)O/N=C/c2c(C(F)(F)F)nn(C)c2Sc2ccc(Cl)cc2)cc1, COc1ccc(-c2noc(CSc3nnc(Cc4ccccc4)n3-c3ccc(Cl)cc3)n2)cc1, CC1=NN(c2ccc(C(=O)O)cc2)C(=O)/C1=C\c1ccc(OC(=O)c2cccs2)cc1, Cc1cc(SCC(=O)NC2CCCCC2)nc2ccccc12, O=C(COc1ccccc1)NCCSc1ccccc1

Potency, active:
COC(=O)C1CCN(C(=O)c2cc(-c3ccco3)nc3ccccc23)CC1 3.55 µM, O=C(Cc1ccc(S(=O)(=O)N2CCOCC2)s1)NCCC(c1ccccc1)c1ccccc1 10 µM, CCOC(=O)C1CCCN(C(=O)c2cc(-c3ccco3)nc3ccccc23)C1 (centres undefined) 4.47 µM, Cc1ccc(C)c(S(=O)(=O)N2CCN(C(=O)/C=C/c3ccco3)CC2)c1 10 µM, COC(=O)CSc1nnc(NC(=O)C2CC(=O)N(c3ccc(F)cc3)C2)s1 (centres undefined) 11.2 µM, O=C(CCN1C(=O)/C(=C\c2ccco2)SC1=S)Nc1ccc(C(=O)O)c(O)c1 7.94 µM, O=C1Nc2ccccc2SC(c2ccccc2)C1O (centres undefined) 3.98 µM, Cc1ccc(CSC2=Nc3ccccc3C3=NC(CC(=O)NCc4ccco4)C(=O)N23)cc1 (centres undefined) 8.91 µM, O=C(NN1C(=O)/C(=C/C=C/c2ccco2)SC1=S)c1ccncc1 10 µM
